# Laboratory results taken from PubChem BioAssay.
# Records with an inconclusive call do not appear. Active and inactive are the calls of the source.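 Rule for the calls, unless noted: active = efflux inhibition above 0.42, the validation set average plus 4 SD; inconclusive = no clear call, values can overlap the other calls; inactive = the rest.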
# Assays:
# [1] = rapamycin-like changes in RPL19A-GFP expression – cell-based, S. cerevisiae, multiplex flow cytometry, primary screen (AID 1862; in the data active = percent of DMSO control GFP below about 86%;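 note: lower values mimic rapamycin by blocking the RPL19A rise seen in DMSO cells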); settings: S. cerevisiae RPL19A-GFP strain, flow cytometry fluorescence, 3 h; at 10 µM; stronger effect = lower value
# [2] = TOR pathway GLN3 branch reporter MEP2-GFP changes – S. cerevisiae, multiplex flow cytometry, primary screen (AID 1867;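 active = GFP response, as percent of the DMSO control, above the screen-wide mean plus 3 SD, about 139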;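 note: median GFP channel fluorescence of barcode-gated MEP2-GFP cells measured by flow cytometry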); settings: S. cerevisiae MEP2-GFP strain, 3 h, at 10 µM, stronger effect = higher value, 100% means same as DMSO wells
# [3] = TOR pathway RTG branch CIT2 reporter changes – S. cerevisiae, GFP fusion, multiplex flow cytometry, primary screen (AID 1870;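 active = percent response above a set limit, the screen-wide mean plus 3 SD, cut at about 130% in these data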;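 note: barcoded CIT2-GFP strain pooled with four other GFP strains with rapamycin as positive control; median GFP fluorescence per well over plate mean of DMSO wells so 100% = DMSO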); settings: S. cerevisiae CIT2-GFP expression, 3 h, at 10 µM, stronger effect = higher value
# [4] = TOR pathway LAP4-GFP level changes – S. cerevisiae, multiplex flow cytometry, primary screen (AID 1873;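 active = GFP signal, as percent of the solvent control, above the screen mean plus 3 SD, about 149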); settings: S. cerevisiae LAP4-GFP expression, 3 h, at 10 µM, stronger effect = higher value
# [5] = yeast AGP1-GFP level changes, GLN3 branch – cell-based, multiplex flow cytometry, S. cerevisiae, primary screen (AID 1887;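 active = GFP signal above the screen-wide mean plus 3 SD, that is over about 124.5% of the solvent control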;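 note: AGP1-GFP fusion strain of S. cerevisiae within a five-strain barcoded multiplex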); settings: 3 h, at 10 µM, stronger effect = higher value
# [6] = reduced mouse 2C T cell binding to pMHC/ICAM-1 vesicles – MLPCN validation set, flow cytometry, LFA-1/ICAM-1 modulator project, pilot screen (AID 2523;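 active = response below a set limit, under 55% cells CD8-positive and vesicle-bound, and CD8 cells' 90th-percentile brightness under 279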;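 for vesicle binding response: mean PE anti-B7-1 fluorescence of CD8+ cells relative to row control; 100% = QL9-loaded vesicles with DMSO vehicle in the same plate row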); settings: 2C mouse CD8+ T cells, at 7 µM, stronger effect = lower value; double positive events: measured here: CD8+/vesicle+ event percentage
# [7] = molecular target: Integrin beta-1 (Homo sapiens) + Integrin alpha-4 (Homo sapiens) (UniProt P13612+P05556); assay: alpha4beta1 integrin LIBS antibody binding reduction – U937 cells, HUTS-21 mAb, flow cytometry, validation set, VLA-4 allosteric modulator project, pilot screen (AID 2674;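 active = inhibition above 50%, about 3 SD of the validation set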;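 note: antibody binding induced by the VLA-4 ligand LDV present at three times its Kd; 0% = LDV ligand with antibody and no compound and 100% = antibody without LDV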); settings: HUTS-21 LIBS mAb binding, at 6.7 µM, stronger effect = higher value, binding induced by LDV ligand
# Sequence of Integrin beta-1 (Homo sapiens) + Integrin alpha-4 (Homo sapiens) (P05556 whole entry, looked up): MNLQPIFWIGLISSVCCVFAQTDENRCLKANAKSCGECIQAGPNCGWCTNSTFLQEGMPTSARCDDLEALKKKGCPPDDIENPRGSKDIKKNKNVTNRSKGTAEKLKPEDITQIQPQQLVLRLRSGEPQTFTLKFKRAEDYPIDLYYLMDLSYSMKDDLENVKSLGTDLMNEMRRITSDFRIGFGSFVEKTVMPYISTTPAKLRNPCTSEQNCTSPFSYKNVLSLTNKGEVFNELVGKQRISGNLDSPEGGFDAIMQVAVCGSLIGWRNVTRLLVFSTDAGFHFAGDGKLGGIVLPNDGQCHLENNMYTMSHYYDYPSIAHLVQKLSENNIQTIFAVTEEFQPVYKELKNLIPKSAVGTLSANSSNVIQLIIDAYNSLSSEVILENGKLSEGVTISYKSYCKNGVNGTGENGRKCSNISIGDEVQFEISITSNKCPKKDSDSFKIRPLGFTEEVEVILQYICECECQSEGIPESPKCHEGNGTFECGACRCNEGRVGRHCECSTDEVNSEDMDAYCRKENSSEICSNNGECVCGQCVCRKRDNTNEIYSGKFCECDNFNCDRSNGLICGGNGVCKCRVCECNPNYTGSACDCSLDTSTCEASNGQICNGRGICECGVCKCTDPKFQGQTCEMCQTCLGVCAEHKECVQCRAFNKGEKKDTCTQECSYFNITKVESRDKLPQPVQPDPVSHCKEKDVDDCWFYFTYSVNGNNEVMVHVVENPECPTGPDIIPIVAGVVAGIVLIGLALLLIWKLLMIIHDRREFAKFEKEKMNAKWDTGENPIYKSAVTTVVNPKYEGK
# Sequence of Integrin beta-1 (Homo sapiens) + Integrin alpha-4 (Homo sapiens) (P13612 whole entry, looked up): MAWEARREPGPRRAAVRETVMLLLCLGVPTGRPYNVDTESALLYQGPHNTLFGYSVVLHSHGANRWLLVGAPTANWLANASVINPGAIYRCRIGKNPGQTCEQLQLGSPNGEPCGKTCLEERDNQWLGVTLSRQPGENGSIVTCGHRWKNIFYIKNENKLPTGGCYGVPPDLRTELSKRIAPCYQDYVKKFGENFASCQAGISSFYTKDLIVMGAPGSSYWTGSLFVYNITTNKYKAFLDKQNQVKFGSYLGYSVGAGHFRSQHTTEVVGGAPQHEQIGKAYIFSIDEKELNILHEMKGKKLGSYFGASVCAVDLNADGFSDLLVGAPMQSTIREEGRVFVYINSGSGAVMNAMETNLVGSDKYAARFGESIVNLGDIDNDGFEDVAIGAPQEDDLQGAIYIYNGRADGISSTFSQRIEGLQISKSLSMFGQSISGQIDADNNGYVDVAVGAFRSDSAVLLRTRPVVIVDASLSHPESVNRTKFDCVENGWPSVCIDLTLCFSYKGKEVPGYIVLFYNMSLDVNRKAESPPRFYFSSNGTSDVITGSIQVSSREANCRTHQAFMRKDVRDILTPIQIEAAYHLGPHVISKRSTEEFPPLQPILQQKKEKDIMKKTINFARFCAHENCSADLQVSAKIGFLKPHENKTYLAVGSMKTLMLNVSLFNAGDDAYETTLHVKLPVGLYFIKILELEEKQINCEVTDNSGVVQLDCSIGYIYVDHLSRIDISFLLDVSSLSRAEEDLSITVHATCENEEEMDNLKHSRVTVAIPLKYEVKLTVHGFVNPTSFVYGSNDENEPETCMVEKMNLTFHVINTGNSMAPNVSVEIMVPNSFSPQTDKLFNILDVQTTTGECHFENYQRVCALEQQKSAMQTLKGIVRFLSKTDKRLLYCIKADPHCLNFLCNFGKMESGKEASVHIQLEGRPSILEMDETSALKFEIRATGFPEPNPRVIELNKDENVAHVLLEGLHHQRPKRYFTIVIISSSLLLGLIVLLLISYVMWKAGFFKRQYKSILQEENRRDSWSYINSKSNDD
# [8] = calorie-restriction mimetic ROS inhibitors, yeast – validation compound set, pilot screen (AID 2706;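 active = superoxide response below 65% of plate, a cut near 3 SD across the whole screen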;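 note: yeast exposed to compound for one week at 30 degrees C before staining; 100% = mean of all compound wells on the same plate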); settings: S. cerevisiae aging, superoxide DHE fluorescence; at 10 µM; stronger effect = lower value
# [9] = molecular target: Beta-adrenergic receptor kinase 1 (Homo sapiens) (UniProt P25098); assay: GRK2 binders displacing RNA aptamer, biochemical, validation, human GRK2, bead flow cytometry (AID 488806;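 active = aptamer binding inhibition above 30%, about 3 SD of noise from non-fluorescent compounds; inactive = inhibition at or below 30%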); settings: bead-bound GRK2, FAM-aptamer displacement, at 10 µM, stronger effect = higher value
# Sequence of Beta-adrenergic receptor kinase 1 (Homo sapiens) (P25098 whole entry, looked up): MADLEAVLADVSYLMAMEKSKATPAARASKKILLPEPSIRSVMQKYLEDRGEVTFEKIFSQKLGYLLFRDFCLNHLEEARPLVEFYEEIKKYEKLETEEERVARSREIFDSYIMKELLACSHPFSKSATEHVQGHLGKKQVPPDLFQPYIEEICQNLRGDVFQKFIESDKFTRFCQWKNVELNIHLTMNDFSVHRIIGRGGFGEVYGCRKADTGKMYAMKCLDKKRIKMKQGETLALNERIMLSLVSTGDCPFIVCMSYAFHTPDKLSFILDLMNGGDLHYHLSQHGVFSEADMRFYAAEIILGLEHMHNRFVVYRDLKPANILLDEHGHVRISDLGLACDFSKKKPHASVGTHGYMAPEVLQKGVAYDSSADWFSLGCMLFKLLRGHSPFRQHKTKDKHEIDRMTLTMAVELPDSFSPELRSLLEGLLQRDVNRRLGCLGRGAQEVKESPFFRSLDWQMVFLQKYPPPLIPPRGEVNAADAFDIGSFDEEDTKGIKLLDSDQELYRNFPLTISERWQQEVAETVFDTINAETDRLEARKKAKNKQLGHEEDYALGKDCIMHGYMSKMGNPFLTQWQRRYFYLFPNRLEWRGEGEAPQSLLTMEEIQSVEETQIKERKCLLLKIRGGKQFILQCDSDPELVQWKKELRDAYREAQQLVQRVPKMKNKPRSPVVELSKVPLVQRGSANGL
# [10] = molecular target: Beta-2 adrenergic receptor (Homo sapiens) (UniProt P07550); assay: agonist-induced loss of surface beta2AR – cell-based, FAP fluorogen, flow cytometry, validation set, pilot screen (AID 504459;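 active = percent response above 42, roughly 3 SD of non-fluorescent test compounds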;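 note: agonist-driven loss of surface beta2AR via internalization measured by FAP dye flow cytometry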); settings: Am2.2-beta2AR cells, at 10 µM, stronger effect = higher value
# Sequence of Beta-2 adrenergic receptor (Homo sapiens) (P07550 whole entry, looked up): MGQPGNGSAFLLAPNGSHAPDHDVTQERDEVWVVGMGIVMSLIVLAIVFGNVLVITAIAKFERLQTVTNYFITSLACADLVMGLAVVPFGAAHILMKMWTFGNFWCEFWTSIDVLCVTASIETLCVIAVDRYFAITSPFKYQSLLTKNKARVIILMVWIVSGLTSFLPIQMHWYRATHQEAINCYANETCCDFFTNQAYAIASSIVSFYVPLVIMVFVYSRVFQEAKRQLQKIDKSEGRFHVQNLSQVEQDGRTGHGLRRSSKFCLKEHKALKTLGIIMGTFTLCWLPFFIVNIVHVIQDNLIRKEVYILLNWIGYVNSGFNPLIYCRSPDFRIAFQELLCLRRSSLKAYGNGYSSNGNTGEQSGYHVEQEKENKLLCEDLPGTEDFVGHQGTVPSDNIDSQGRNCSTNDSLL
# [11] = molecular target: AP-2 complex subunit beta (Homo sapiens) (UniProt P63010); assay: beta-arrestin/AP2 interaction blockers – biochemical, validation set, GST-AP2 beads, flow cytometry, pilot screen (AID 504541;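 active = inhibition above 54%, about 3 SD of non-fluorescent compounds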;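 note: AP2 carries R879A mutation and is captured from E. coli lysate; bead-bound FITC arrestin peptide fluorescence measuring arrestin peptide binding to AP2; 0% = DMSO wells and 100% = excess unlabeled arrestin peptide control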); settings: FITC arrestin peptide, at 10 µM, stronger effect = higher value, AP2 beta2 appendage fragment, R879A mutant
# Sequence of AP-2 complex subunit beta (Homo sapiens) (P63010 whole entry, looked up, the tested form may be a part, one chain of several): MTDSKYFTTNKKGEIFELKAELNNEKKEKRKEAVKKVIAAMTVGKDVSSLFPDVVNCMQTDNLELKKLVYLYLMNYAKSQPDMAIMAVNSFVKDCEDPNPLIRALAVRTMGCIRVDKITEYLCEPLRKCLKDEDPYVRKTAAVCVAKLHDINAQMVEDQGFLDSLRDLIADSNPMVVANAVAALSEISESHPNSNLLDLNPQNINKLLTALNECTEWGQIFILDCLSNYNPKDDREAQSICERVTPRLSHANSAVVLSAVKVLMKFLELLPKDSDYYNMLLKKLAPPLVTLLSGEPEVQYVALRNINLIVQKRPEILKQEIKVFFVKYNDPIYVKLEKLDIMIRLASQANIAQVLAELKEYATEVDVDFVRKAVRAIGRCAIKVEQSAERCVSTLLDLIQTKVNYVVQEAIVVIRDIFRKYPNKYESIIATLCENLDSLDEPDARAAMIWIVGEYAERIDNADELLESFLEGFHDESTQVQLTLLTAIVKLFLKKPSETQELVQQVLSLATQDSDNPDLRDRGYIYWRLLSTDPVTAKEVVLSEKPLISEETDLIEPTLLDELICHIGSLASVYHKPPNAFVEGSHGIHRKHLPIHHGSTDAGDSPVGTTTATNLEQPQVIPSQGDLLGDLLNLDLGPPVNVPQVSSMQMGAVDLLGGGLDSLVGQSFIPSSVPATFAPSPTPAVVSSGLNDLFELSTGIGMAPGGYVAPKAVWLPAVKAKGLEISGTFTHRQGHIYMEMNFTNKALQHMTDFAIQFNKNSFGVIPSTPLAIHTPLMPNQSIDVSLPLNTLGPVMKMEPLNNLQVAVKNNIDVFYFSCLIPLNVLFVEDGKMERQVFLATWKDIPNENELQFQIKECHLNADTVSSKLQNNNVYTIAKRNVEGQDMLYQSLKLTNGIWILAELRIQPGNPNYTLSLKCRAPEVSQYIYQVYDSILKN
# [12] = cytosolic pH regulators acting via V-ATPase – S. cerevisiae, pHLuorin, HTS validation (AID 504600; in the data active = response above about 15%;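 note: plate controls were DMSO for no effect and reference compound for full effect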); settings: V-ATPase proton transport, at 10 µM, stronger effect = higher value
# [13] = system: anti-desmoglein-3 scFv antibody binding to human DSG3; assay: blockers of pathogenic pemphigus antibody–desmoglein-3 binding – biochemical, validation compound set, bead-based, flow cytometry, pilot screen (AID 588368;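 active = binding below the plate cutoff, the plate median minus 3 SD, with a reading above zero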;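 note: signal is the median channel fluorescence of bead-bound GFP antibody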); settings: Protein G beads, DSG3-Fc, scFv-GFP binding, at 10 µM, stronger effect = lower value
# [14] = Nile Red efflux blockade in pump-expressing yeast – validation compound set, multiplex, phenotypic, pilot screen (AID 588506);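 note: Nile Red retained in cells so higher fluorescence means more efflux inhibition; 0 = negative control wells and 1 = enniatin B 25 µM full block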; settings: S. cerevisiae pump-expressing triplex, Nile Red efflux flow cytometry; at 10 µM; stronger effect = higher value; the pumps come from Candida albicans
# [15] = molecular target: ATP-binding cassette sub-family B member 6 (Homo sapiens) (UniProt Q9NP58); assay: blockers of ABCB6-driven porphyrin uptake – K562-ABCB6 cells, flow cytometry, validation set, pilot screen (AID 588550;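 active = inhibition above the screen-wide mean plus 3 SD, about 51%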;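 note: 0% = DMSO wells and 100% = benzethonium chloride 70 µM positive control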); settings: K562-ABCB6 porphyrin accumulation, 1 h, at 10 µM, stronger effect = higher value
# Sequence of ATP-binding cassette sub-family B member 6 (Homo sapiens) (Q9NP58 whole entry, looked up): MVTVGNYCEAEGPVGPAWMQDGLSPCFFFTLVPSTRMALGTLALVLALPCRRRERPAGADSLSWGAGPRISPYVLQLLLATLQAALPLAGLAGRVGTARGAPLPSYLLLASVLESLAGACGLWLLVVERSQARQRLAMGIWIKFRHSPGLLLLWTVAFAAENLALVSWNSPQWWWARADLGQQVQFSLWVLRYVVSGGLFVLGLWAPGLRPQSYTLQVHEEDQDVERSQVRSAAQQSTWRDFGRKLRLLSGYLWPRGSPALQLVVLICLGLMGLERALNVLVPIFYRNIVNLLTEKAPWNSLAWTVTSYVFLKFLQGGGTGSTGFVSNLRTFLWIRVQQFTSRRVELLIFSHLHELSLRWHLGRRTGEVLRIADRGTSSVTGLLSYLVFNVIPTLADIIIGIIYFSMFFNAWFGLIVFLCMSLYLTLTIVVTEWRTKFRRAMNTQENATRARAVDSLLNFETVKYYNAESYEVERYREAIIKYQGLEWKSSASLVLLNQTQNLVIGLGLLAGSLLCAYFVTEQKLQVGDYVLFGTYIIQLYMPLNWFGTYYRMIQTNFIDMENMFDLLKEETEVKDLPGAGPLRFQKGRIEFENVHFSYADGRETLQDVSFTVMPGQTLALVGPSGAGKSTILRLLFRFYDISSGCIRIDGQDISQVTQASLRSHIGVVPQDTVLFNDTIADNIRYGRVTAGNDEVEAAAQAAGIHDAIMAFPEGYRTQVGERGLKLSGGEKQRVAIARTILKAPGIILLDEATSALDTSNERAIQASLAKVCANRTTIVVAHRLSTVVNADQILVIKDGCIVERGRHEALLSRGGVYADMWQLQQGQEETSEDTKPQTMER
# [16] = AML differentiation inducers, ER-HoxA9 marrow cells – cell-based, GFP/MAC1 double positive, flow cytometry, validation set, primary screen (AID 588685;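 active = differentiation response of at least 50%, scaled between solvent and reference control, from cells with both markers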;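 note: compound exposure lasts four days before antibody staining and flow analysis; 0% = DMSO wells and 100% = 5 µM fulvestrant positive control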); settings: stronger effect = higher value, normalized: vehicle 0, fulvestrant 100
Compound,percent of DMSO control GFP [1],GFP response vs DMSO [2],percent response of DMSO control [3],GFP response vs DMSO [4],"GFP response, % of DMSO [5]",double positive events [6] [%],vesicle binding response [6],inhibition [7],superoxide response (% of plate) [8],aptamer binding inhibition [9],response [10],inhibition [11],response [12],binding (% of control) [13],efflux inhibition (fraction of control) [14],inhibition [15],differentiation response [16]
Cc1ccc(S(=O)(=O)Oc2ccccc2/C=N/N=C(N)N)cc1,102% (inactive),103% (inactive),104% (inactive),93.7% (inactive),103% (inactive),68.2,172% (inactive),12.6% (inactive),97.8% (inactive),1% (inactive),7.63% (inactive),6.93% (inactive),-0.49% (inactive),103% (inactive),0.01 (inactive),7% (inactive),-2.64% (inactive)
C[C@H](CCC(=O)O)[C@H]1CC[C@H]2[C@@H]3C(=O)C[C@@H]4CC(=O)CC[C@]4(C)[C@H]3CC(=O)[C@]12C,99.3% (inactive),105% (inactive),101% (inactive),120% (inactive),119% (inactive),57.7,220% (inactive),22.7% (inactive),95.4% (inactive),4% (inactive),-23.4% (inactive),10.1% (inactive),-2.4% (inactive),109% (inactive),-0.09 (inactive),0% (inactive),-11.9% (inactive)
c1ccc(Nc2cccc3c(Nc4ccccc4)cccc23)cc1,104% (inactive),107% (inactive),105% (inactive),88.7% (inactive),97.8% (inactive),62,284% (inactive),-28.5% (inactive),98.3% (inactive),1% (inactive),6.03% (inactive),21.9% (inactive),0.51% (inactive),91.6% (inactive),0.18 (inactive),-26% (inactive),14.9% (inactive)
COc1ccc(O)c(C(=O)/C=C/c2cc3ccccc3o2)c1,95.9% (inactive),112% (inactive),96.7% (inactive),109% (inactive),95.2% (inactive),59.6,117% (inactive),-0.43% (inactive),106% (inactive),3% (inactive),23% (inactive),1.27% (inactive),0.06% (inactive),102% (inactive),-0.17 (inactive),1% (inactive),-2.4% (inactive)
CC(C)(C)NCC(O)COc1ccccc1C(=O)CCc1ccccc1 (stereo not drawn),101% (inactive),101% (inactive),96.4% (inactive),108% (inactive),122% (inactive),60.4,196% (inactive),44% (inactive),129% (inactive),-1% (inactive),-37.6% (inactive),-9.53% (inactive),-4.49% (inactive),104% (inactive),0.04 (inactive),8% (inactive),46.2% (inactive)
CN1C(C(=O)Nc2ccccn2)=C(O)c2ccccc2S1(=O)=O,101% (inactive),103% (inactive),86.1% (inactive),106% (inactive),97.6% (inactive),63.2,383% (inactive),-13.9% (inactive),104% (inactive),1% (inactive),-12.3% (inactive),-12.3% (inactive),-0.85% (inactive),100% (inactive),-0.07 (inactive),26% (inactive),14.9% (inactive)
Cn1c(SCC(=O)c2ccccc2)nnc1-c1ccncc1,99% (inactive),103% (inactive),99.6% (inactive),112% (inactive),107% (inactive),61.9,157% (inactive),0.59% (inactive),105% (inactive),6% (inactive),-27.9% (inactive),4.51% (inactive),-4.48% (inactive),99.2% (inactive),-0.04 (inactive),2% (inactive),0.92% (inactive)
O=C(c1cccnc1)N1N=C(C2CC2)CC1(O)C(F)(F)F (stereo not drawn),99.1% (inactive),104% (inactive),93.9% (inactive),115% (inactive),104% (inactive),60.4,353% (inactive),-7.25% (inactive),106% (inactive),2% (inactive),-5.28% (inactive),2.62% (inactive),-0.29% (inactive),101% (inactive),-0.1 (inactive),10% (inactive),-28% (inactive)
Cc1cc(OC(=O)CNC(=O)OC(C)(C)C)c2c(C)cc(=O)oc2c1,101% (inactive),105% (inactive),97.7% (inactive),108% (inactive),111% (inactive),62.2,460% (inactive),10.8% (inactive),107% (inactive),3% (inactive),-17.2% (inactive),6.94% (inactive),-0.27% (inactive),93.1% (inactive),0 (inactive),2% (inactive),3.88% (inactive)
CN(C)CCOC(c1ccccc1)c1ccccc1 (tested in a mixture with another compound),103% (inactive),99.3% (inactive),98.9% (inactive),91.4% (inactive),96.4% (inactive),58.3,138% (inactive),13% (inactive),91.9% (inactive),3% (inactive),-5.43% (inactive),-10.1% (inactive),-1% (inactive),93.3% (inactive),0.27 (inactive),2% (inactive),5.13% (inactive)
CCCc1c(OCCCCc2nn[nH]n2)ccc(C(C)=O)c1O,107% (inactive),107% (inactive),104% (inactive),111% (inactive),112% (inactive),62.8,197% (inactive),-13.2% (inactive),115% (inactive),-5% (inactive),8.37% (inactive),-8.69% (inactive),-6.13% (inactive),105% (inactive),-0.16 (inactive),-13% (inactive),2.74% (inactive)
O=c1c(C(c2ccccc2)c2c(O)sc3ccccc3c2=O)c(O)sc2ccccc12,93.8% (inactive),97.6% (inactive),91.8% (inactive),112% (inactive),113% (inactive),71.3,187% (inactive),15.9% (inactive),90.1% (inactive),1% (inactive),-1.18% (inactive),-1.26% (inactive),0.43% (inactive),107% (inactive),-0.13 (inactive),-30% (inactive),37.4% (inactive)
NC(N)=N/N=C/c1cccc(Cl)c1Cl,104% (inactive),96.3% (inactive),98.6% (inactive),103% (inactive),98.8% (inactive),66.1,157% (inactive),9.13% (inactive),97.9% (inactive),-3% (inactive),22.4% (inactive),14.4% (inactive),-0.64% (inactive),102% (inactive),-0.24 (inactive),4% (inactive),-18.4% (inactive)
CC(C)Oc1ccc2c(=O)c(-c3ccccc3)coc2c1,86.5% (inactive),101% (inactive),106% (inactive),83.1% (inactive),94% (inactive),66.7,209% (inactive),-7.12% (inactive),94.6% (inactive),0% (inactive),1.13% (inactive),2.38% (inactive),1.01% (inactive),101% (inactive),-0.53 (inactive),13% (inactive),-5.73% (inactive)
COc1cc2c(cc1OC)/C(=C/c1ccc(Cl)cc1)C(=O)OC2,87.8% (inactive),108% (inactive),95.2% (inactive),83.1% (inactive),85.7% (inactive),63.9,155% (inactive),-7.12% (inactive),95.8% (inactive),4% (inactive),-8.94% (inactive),10.1% (inactive),-2.13% (inactive),104% (inactive),0.3 (inactive),1% (inactive),-2.46% (inactive)
Cc1cc(C)cc(Nc2nc3c([nH]2)c(=O)n(C)c(=O)n3C)c1,102% (inactive),105% (inactive),112% (inactive),103% (inactive),105% (inactive),63.9,212% (inactive),6.95% (inactive),89.7% (inactive),-6% (inactive),6.07% (inactive),61% (active),-8.26% (inactive),102% (inactive),-0.14 (inactive),-9% (inactive),10.1% (inactive)
N#Cc1cc2c([nH]c1=O)CCCC2,103% (inactive),98.3% (inactive),108% (inactive),90.7% (inactive),108% (inactive),63.2,184% (inactive),16.1% (inactive),89.5% (inactive),0% (inactive),-10.3% (inactive),-13.1% (inactive),12.5% (inactive),97.7% (inactive),-0.04 (inactive),-2% (inactive),-5.62% (inactive)
CC(=O)N1CCN2C(=O)C1CCCC(=O)c1cc(C(C)C)ccc12 (stereo not drawn),99.5% (inactive),90.8% (inactive),103% (inactive),82.8% (inactive),91.2% (inactive),55.3,234% (inactive),-4.52% (inactive),94.5% (inactive),6% (inactive),0.52% (inactive),-5.05% (inactive),0.04% (inactive),103% (inactive),-0.24 (inactive),9% (inactive),20% (inactive)
O=C(Nc1ccc(N2CCOCC2)cc1)c1ccc(-c2ccccc2[N+](=O)[O-])o1,102% (inactive),102% (inactive),106% (inactive),96.5% (inactive),98.8% (inactive),68.5,132% (inactive),3.98% (inactive),99.9% (inactive),5% (inactive),8.71% (inactive),-4.06% (inactive),1.65% (inactive),97.9% (inactive),0.07 (inactive),6% (inactive),-1.88% (inactive)
